# CD11b adhes enh: enhancers of CD11b/CD18 adhesion to fibrinogen, primary screen, K562 cells, luminescence. Integrin beta-2 (Homo sapiens) + Integrin alpha-M (Homo sapiens), P05107+P11215. ATPlite luminescence. activation, % at 10 µM. hit rate 0.07% among 93,000. AID 1499, 2009;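 active = 10 µM primary screen giving 50% or more activity, confirmed by 40% or more on retest at that dose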
# CYP2C9 inh: blockers of cytochrome P450 2C9 activity – biochemical, luminescence, ADME assay, primary screen | P11712 | CYP2C9 Supersomes, luciferin-H conversion | inhibition, % at 5 µM | hit rate 20% among 96,000 | AID 777, 2007;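 active = blocking of liver enzyme CYP2C9 beyond about 50% at 5 µM, limit read from the data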
# CYP2C9 activ: human CYP2C9 activators, primary screen, biochemical, luminescence; activation factor at 5 µM; AID 1024, 2008; hit rate 1.4% among 96,000; recombinant CYP2C9, luciferin-H conversion; stronger effect = higher value; factor 1 = untreated enzyme, 0 = blocked; Cytochrome P450 2C9 (Homo sapiens), P11712;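 active = activation factor of 2 or more for CYP2C9 at a 5 µM dose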;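 note: 0 = sulfaphenazole-blocked wells and 1 = vehicle-only wells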
# Mac1 fbg inh: inhibitors of CD11b/CD18 adhesion to fibrinogen, primary screen, K562 cells, luminescence; ATPlite luminescence; Mn2+ added to activate the integrin; inhibition, % at 10 µM; Integrin beta-2 (Homo sapiens) + Integrin alpha-M (Homo sapiens), P05107+P11215; hit rate 0.54% among 93,000;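 active = primary inhibition of 50% or more at 10 µM, then 40% or more on retest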
# CYP2C19 inh: blockers of cytochrome P450 2C19 activity – biochemical, luminescence, ADME assay, primary screen. P33261. CYP2C19 Supersomes, luciferin-H EGE luminescence, 30 min. inhibition, % at 5 µM. hit rate 21% among 96,000. AID 778, 2007;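 active = CYP2C19 inhibition above a set limit at 5 µM in the primary screen, cut at about 50% in these data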;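 note: plate controls were negative control wells for no effect and 2.5 mM tranylcypromine positive control for full effect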
# CYP2C19 act: human CYP2C19 activators, primary screen, biochemical, luminescence. Cytochrome P450 2C19 (Homo sapiens), P33261. recombinant CYP2C19, luciferin-H EGE luminescence; stronger effect = higher value; 0 = fully inhibited enzyme, 1 = untreated enzyme. activation factor at 5 µM. 96,000 tested, under 10 active;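 active = activation factor of at least 2 at 5 µM in the primary screen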;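 note: 0 = wells with 2.5 mM tranylcypromine and 1 = vehicle-only wells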
# * = called active by the depositor; / = not tested or not shown. Rows were chosen to be rich in hits. Some 28% of all compounds tested hit in one or more screens of this group.
SMILES,CD11b adhes enh,CYP2C9 inh,CYP2C9 activ,Mac1 fbg inh,CYP2C19 inh,CYP2C19 act
Clc1ccc(-c2nn3c(-c4ccccc4)nnc3s2)cc1,-5,40,0.6,7,81*,0.2
COC(=O)c1cc(Br)c(=O)n(-c2ccc(C(C)=O)cc2)c1,-4,25,0.8,-8,34,0.7
CCOC(=O)CC(=O)CSc1nc(C)nc2c1oc1ccccc12,1,41,0.6,-16,32,0.7
COc1ccc(N2CCN(c3oc(COc4ccc(Cl)cc4)nc3C#N)CC2)cc1,0,50*,0.5,1,35,0.6
O=C(CSc1nnc(-c2ccncc2)n1Cc1ccccc1)NCCc1ccccc1,-2,63*,0.4,-9,71*,0.3
CCn1c(SCC(=O)c2ccc(O)c(O)c2)nnc1-c1ccc(C)cc1,-6,6,0.9,22,36,0.6
CCN(C(=O)c1cccnc1)c1ccccc1,2,5,0.9,-3,-7,1.1
Cn1c(NCc2ccccc2)nc2c1c(=O)n(Cc1ccccc1)c(=O)n2C,/,33,0.7,/,41,0.6
COCCN1CN(S(=O)(=O)c2ccc(Cl)cc2)c2nc3ccccc3nc21,-1,51*,0.5,-1,94*,0.1
O=C(O)CCN1Cc2ccccc2C1=O,-3,-2,1,-6,-5,1
COc1ccccc1OCC(=O)Nc1cccc(N(C)S(C)(=O)=O)c1,1,47,0.5,-9,83*,0.2
CCOC(=O)c1sc(C)c(C(=O)NC2CCCCC2)c1N,-3,-132,2.3*,10,7,0.9
COC(=O)c1sc(=S)sc1C(=O)OC,1,24,0.8,-12,52*,0.5
Cc1cc(C2N=C(N)Nc3nc4ccccc4n32)c(C)n1-c1ccccc1Cl (centres undefined),1,80*,0.2,6,69*,0.3
CCOc1cc(S(=O)(=O)N2CCN(CC)CC2)ccc1Cl,-3,-134,2.3*,8,65*,0.4
CCOC(=O)c1ccc2c(c1)C1C=CCC1C(C(=O)O)N2 (centres undefined),116*,27,0.7,-24,8,0.9
CCOC(=O)CCC(=O)N1CCNC(=O)C1,0,28,0.7,-8,16,0.8
COc1ccc(OCC(=O)N2CCN(c3cccc(Cl)c3)CC2)cc1,-3,32,0.7,10,47,0.5
CCOc1cc(/C=N/NC(=O)Cn2nc([N+](=O)[O-])cc2C)cc(Br)c1OCc1ccccc1C,2,70*,0.3,-13,47,0.5
CCOC(=O)c1sc(NC(=O)CSc2nnc(Cc3ccccc3)o2)c(C(=O)OCC)c1C,4,78*,0.2,-18,54*,0.5
COc1cccc(N2CCN(C(=O)c3ccc(N4C(=O)NC5CC4(C)Oc4ccccc45)cc3)CC2)c1 (centres undefined),-3,11,0.9,4,16,0.8
COc1ccc(S(=O)(=O)N2CCCC(C(=O)NCCC3=CCCCC3)C2)cc1 (centres undefined),1,-46,1.5,-1,-9,1.1
CC(NC(=O)CN(C)Cc1nc2ccccc2c(=O)[nH]1)c1ccccc1 (centres undefined),-1,29,0.7,19,32,0.7
CCCC1CC(C)(C(=O)CSc2n[nH]c(-c3ccccc3)n2)OC1=O (centres undefined),0,42,0.6,4,50,0.5
CC(C)(C)n1nc(-c2ccc(F)cc2)c2c(N)ncnc21,2,12,0.9,-16,41,0.6
SMILES,CD11b adhes enh,CYP2C9 inh,CYP2C9 activ,Mac1 fbg inh,CYP2C19 inh,CYP2C19 act
CCn1c(SCc2ccccc2)nnc1C1CCCCC1,-2,/,/,5,/,/
COC(CNC(=O)c1cccc2c1C(=O)N(Cc1cccnc1)C2)OC,-2,1,1,-9,50*,0.5
O=C(CSc1n[nH]c(-c2ccncc2)n1)Nc1ccccn1,-2,77*,0.2,1,50*,0.5
COC(=O)CNc1nc(-c2cccnc2)nc2ccccc12,1,56*,0.4,-1,24,0.8
CC(C)COc1cccc(C(=O)NC(=S)NCc2cccnc2)c1,2,/,/,-6,/,/
COC(=O)c1[nH]nc2c1C(=O)N(Cc1ccccc1)C2=O,3,17,0.8,20,4,1
CCC(=O)NNc1ncnc2ccccc12,-2,/,/,2,/,/
O=S(=O)(c1ccccc1)c1nc(-c2ccco2)oc1NCCCn1ccnc1,2,99*,0,-16,100*,0
CC(C)(C)c1ccc(NC(=O)COC(=O)CCN2C(=O)c3cccc([N+](=O)[O-])c3C2=O)cc1,1,/,/,5,/,/
COCCNC(=O)c1ccc(CS(=O)(=O)c2ccc(C)cc2)o1,-7,-30,1.3,2,-14,1.1
Cc1ccc(Cn2nnc3c(=O)n(Cc4ccccc4C)cnc32)cc1,15,-62,1.6,-6,0,1
CC(=O)Nc1cccc(C(=O)Nc2ccccc2N2CCOCC2)c1,0,29,0.7,9,4,1
CCOc1cccc(Oc2ccc(C(F)(F)F)cn2)c1,1,-11,1.1,-15,-13,1.1
Nc1nnnn1/N=C/c1cccc(Oc2ccccc2)c1,3,8,0.9,-2,56*,0.4
Cc1c(C(=O)Nc2ccc3c(c2)OCO3)sc2ncn(CC(=O)N3CC(C)CC(C)C3)c(=O)c12 (centres undefined),3,79*,0.2,-42,23,0.8
CCCCNC(=O)/C=C/c1ccc(OC)c(Br)c1,-1,-56,1.6,-43,41,0.6
CCC1(CC)NC(=O)NC1=O,0,-7,1.1,-13,-13,1.1
O=C(Cc1cccs1)Nc1cccnc1,-1,6,0.9,-9,7,0.9
O=C(CN1C(=O)c2ccccc2C1=O)Nc1ccccc1C(=O)NC1CCCCC1,-1,65*,0.3,6,-4,1
CC(C)CC(NC(=O)OC(C)(C)C)C(=O)NC(C(=O)N1CCCC1C(N)=O)C(C)C (centres undefined),-2,-12,1.1,-44,-10,1.1
